Data reported in PubChem BioAssay (NCI).
The panel holds about 83,000 compounds, 20% with a hit somewhere; the sample as a whole holds those more often.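 A percent growth of 40 corresponds to 60% growth inhibition; 0 means no net growth; -100 means all cells died. Active threshold: below 10.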 Unmarked numbers belong to inactive results. Activity calls are given as the source filed them.

Experiments:
Experiment in all cases: NCI-60 one-dose screen, 48 h (100 = growth as untreated, 0 = no growth, -100 = all killed)
Conditions in all cases: 10 µM unless noted
T-47D breast = tested on: T-47D breast
BT-549 breast = tested on: BT-549 breast
MDA-MB-435 melanoma = tested on: MDA-MB-435 melanoma
SW-620 colon = tested on: SW-620 colon
MCF7 breast = tested on: MCF7 breast
HCT-116 colon = tested on: HCT-116 colon
HCC-2998 colon = tested on: HCC-2998 colon
KM12 colon = tested on: KM12 colon

Structure (SMILES) | growth (T-47D breast) | growth (BT-549 breast) | growth (MDA-MB-435 melanoma) | growth (SW-620 colon) | growth (MCF7 breast) | growth (HCT-116 colon) | growth (HCC-2998 colon) | growth (KM12 colon)
O=S(=O)(NCCCNc1cc(-c2cn(-c3ccccc3)nc2-c2cccc(O)c2)ccn1)c1ccc(F)cc1 | 14.8% | 40.6% | 38.9% | 30.1% | 27.2% | 23% | -34.8% (active) | 24.2%
Nc1ccc(Br)cn1 | 98.7% | 94.7% | 113% | 104% | 110% | 96.4% | 98.1% | –
Cc1c(C)c2c(c(C)c1NC(=O)CCCCCCC(=O)O)CCC(C)(CCCC(C)CCCC(C)CCCC(C)C)O2 (centres undefined) | 89.7% | 60.3% | 95% | 80.4% | 43.5% | 22.7% | 98.2% | 30.7%
C=C(C)[C@@H]1CC[C@]2(C(=O)N3CCCNCC3)CC[C@]3(C)[C@H](CC[C@@H]4[C@@]5(C)CCC(=O)C(C)(C)[C@@H]5CC[C@]43C)[C@@H]12 | 83.9% | 93.6% | 95.5% | 93.5% | 91.4% | 71.6% | 103% | 98.7%
C[C@]12CC[C@@H]3c4ccc(O)cc4CC[C@H]3[C@@H]1C[C@H](O)[C@@H]2O | 128% | 95.2% | 92.5% | 90.1% | 108% | 92.8% | 107% | -72.2% (active)
O=Cc1nc2ccccc2[nH]1 | 91.9% | 101% | 107% | 101% | 96.4% | 88.5% | 107% | 99.8%
COc1ccc(C(=O)c2ccc(C)cc2)c(OC)c1OC | 90% | 86.7% | -25.2% (active) | 33.6% | 72.2% | 58.4% | 75.9% | 47.2%
Cc1ccc(NC2CC(=O)N(c3c(C)cc(C)cc3C)C2=O)c(C)c1 (centres undefined) | 99.4% | 113% | 103% | 101% | 92.9% | 105% | 112% | 102%
S=c1[nH]nc2ccccn12 | 106% | 110% | 108% | 105% | 94.3% | 108% | 102% | 116%
CCCCCCCC(=O)SCC/C=C/[C@@H]1CC(=O)NCc2cccc(n2)CN(Cc2ccc3ccccc3c2)CC(=O)N[C@@H](C(C)C)C(=O)O1 | 44.5% | 88.1% | 37.4% | 76.8% | 26.5% | 5.36% (active) | 49.5% | 38.8%
O=C(NO)c1ccc(Cn2c(=O)n(CCc3ccc(O)cc3)c(=O)c3ccccc32)cc1 | 11.8% | 65.7% | -15.6% (active) | 22.4% | 44.5% | 24.9% | 79% | 22.7%
CCOc1ccc(NC(=O)c2ccccc2-c2ccccc2C(=O)O)cc1 | 103% | 108% | 104% | 107% | 97.4% | 103% | 103% | 110%
Oc1cc(/C=C/c2nc(N3CCOCC3)c3cc(Cl)c(Cl)cc3n2)cc(O)c1O | 94.9% | 95.5% | 106% | 107% | 106% | 104% | 104% | 111%
C/C(=C(/c1ccccc1)c1ccc(N2C(=O)c3cccc4c(NCc5ccccc5)ccc(c34)C2=O)cc1)c1ccccc1 | 76% | 100% | 102% | 95.2% | 89.9% | 87.1% | 109% | 91.5%
Cn1cc(-c2csc(-c3cn(CCCN4CCCCC4)c4ccc(F)cc34)n2)c2cccnc21 | 92% | 71.3% | 71.3% | 89.7% | 78.6% | 88.2% | 102% | 94%
